Compound activity (PubChem)
Mcl1-Bid inh – disrupts binding of human Mcl-1 to Bid peptide; Q07820; TR-FRET Mcl-1/Bid-Dy647 peptide binding, 1536-well; inhibition, % at 21.7 µM; 220,000 tested, 0.97% active; AID 1021;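 active = compounds that cut the binding signal by more than half at the single screening dose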;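 also: His-tagged Mcl-1 with europium anti-His antibody binding Bid BH3 peptide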
Target sequence (Q07820 whole entry, looked up): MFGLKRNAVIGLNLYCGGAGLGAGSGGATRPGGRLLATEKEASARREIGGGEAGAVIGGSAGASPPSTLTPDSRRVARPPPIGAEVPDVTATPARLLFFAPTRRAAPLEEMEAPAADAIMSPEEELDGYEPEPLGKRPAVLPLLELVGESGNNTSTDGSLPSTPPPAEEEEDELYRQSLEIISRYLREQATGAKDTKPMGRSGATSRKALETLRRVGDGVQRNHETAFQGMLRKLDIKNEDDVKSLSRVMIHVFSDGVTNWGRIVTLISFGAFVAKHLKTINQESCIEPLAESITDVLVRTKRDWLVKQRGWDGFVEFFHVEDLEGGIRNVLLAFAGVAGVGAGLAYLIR
Mcl1 Noxa PPI – Mcl-1/Noxa interaction inhibition; TR-FRET Mcl-1/Noxa peptide binding, 2 h; inhibition, % at 21.7 µM; 220,000 tested, 1.5% active;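 active = compounds that cut the protein-peptide binding signal by more than 50% relative to plate controls in a single-dose test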;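 also: His-tagged Mcl-1 with rhodamine Noxa BH3 peptide and terbium anti-His antibody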
MCL1-BIM inh – MCL1-BIM-BH3 interaction inhibition (human); 320,000 tested, 0.68% active; inhibition, % at 10.9 µM; AID 2057; GST-MCL1 / FITC-Bim-BH3 fluorescence polarization;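 active = inhibition above the mean inhibition of all tested compounds plus 3 SD, set per campaign, cut at about 40% in these data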;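 also: higher means more loss of mP so more displacement of Bim peptide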
14-3-3 Bad PPI – disrupts binding of bovine 14-3-3 zeta to phospho-Bad peptide | inhibition, % at 21.7 µM | 220,000 tested, 0.71% active | TR-FRET 14-3-3zeta/Dy647-pBad peptide displacement, 1 h | AID 781 | P63103;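 active = inhibition above about 70%, limit read from the data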
Target sequence (P63103 whole entry, looked up): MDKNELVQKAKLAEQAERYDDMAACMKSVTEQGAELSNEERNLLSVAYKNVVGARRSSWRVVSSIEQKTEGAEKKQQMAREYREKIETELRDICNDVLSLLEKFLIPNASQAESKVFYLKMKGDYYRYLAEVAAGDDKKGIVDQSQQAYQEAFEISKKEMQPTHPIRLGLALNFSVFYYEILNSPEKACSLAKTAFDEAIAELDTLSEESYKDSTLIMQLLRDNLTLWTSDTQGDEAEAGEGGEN
Mcl-1 Bim block – disrupts Bim peptide binding to human Mcl-1; AID 1009; Q07820; 190,000 tested, 0.1% active; Bead-based flow cytometry, Bim peptide-Mcl-1 binding; inhibition, % at 10 µM; in the data active = inhibition above about 40%
Hits are given with their value; 0 = inactive; - = not tested or not shown; [ ] = remark or other dose. Shown are actives, neighbours in structure and some others; about 2.5% of the full set was active somewhere.

SMILES | Mcl1-Bid inh | Mcl1 Noxa PPI | MCL1-BIM inh | 14-3-3 Bad PPI | Mcl-1 Bim block
Cc1ccc(Cn2c(SCC(=O)N3CC(=O)Nc4ccccc43)nc3ccccc3c2=O)cc1 | 0 | 0 | 0 | 0 | 0
Cc1ccc(C)c2[nH]c(=O)c(C(c3nnnn3CCc3ccccc3)N3CCOCC3)cc12 (configuration not stated) | 0 | 0 | 0 | 0 | 0
Nc1nc(N)c2cc(Sc3ccc4ccccc4c3)ccc2n1 | 0 | 84.3 | 0 | 0 | -
CN(C)S(=O)(=O)c1ccc(C(=O)NCC2(N3CCCCC3)CCCCC2)cc1 | 0 | 0 | 0 | 0 | 0
CC1Oc2ccccc2N(Cc2ccccc2Cl)C1=O (configuration not stated) | 0 | 0 | 0 | 0 | 0
COc1ccc(-c2ccc(/C=C3/C(=N)N4C=CSC4=NC3=O)o2)c([N+](=O)[O-])c1 | 75.4 | 82.7 | 0 | 72.7[fluorescence artefact?] | 0
O=C(N=c1ccn(-c2nc3ccccc3nc2NS(=O)(=O)c2ccc(Cl)cc2)cc1)c1cccs1 | 0 | 0 | 44 | 0 | -
NS(=O)(=O)c1ccc(CNC(=O)c2cc(-c3cccnc3)nc3ccc(Cl)cc23)cc1 | - | - | 0 | - | -
O=C(Nc1ccc(S(=O)(=O)NCc2ccccc2)cc1)c1ccccc1[N+](=O)[O-] | 0 | 0 | 0 | 0 | 0
CCOC(=O)C1CCCCN1Cc1cccc(Oc2ccccc2)c1 (configuration not stated) | - | - | 0 | - | -
COc1ccccc1C1CC(c2ccc(F)cc2)Nc2ncnn21 (configuration not stated) | 0 | 0 | 0 | 0 | 0
C#CCOCCOCCOCCNc1nc(N2CCN(C(=O)[C@H](CCCCN)n3cc([C@@H](N)CC(C)C)nn3)CC2)nc(N2CCN(C(=O)[C@H](Cc3cc4ccccc4[nH]3)n3cc([C@@H](N)Cc4ccc(O)cc4)nn3)CC2)n1 | 60 | 0 | 0 | 0 | 0
CCCCn1c(=O)[nH]c(=O)c2c1nc(COC(=O)c1c(C)noc1C)n2CCC | 0 | 0 | 0 | 0 | 0
COc1ccc(NC(C)=O)cc1S(=O)(=O)N1CCn2cccc2C1C (configuration not stated) | - | - | 0 | - | -
COc1ccc(N(C)C(=O)c2cn(CC(C)C)c(=O)c3cc(OC)c(OC)cc23)c(OC)c1 | - | - | 0 | - | -
Oc1ccc(CNc2ccc(F)cc2)c2cccnc12 | 0 | 0 | 0 | 0 | 0
Cc1[nH]c(=O)c(C#N)c2c1COC(C)(C)C2 | 0 | 0 | 0 | 0 | 0
Oc1ccc(/C=N/Nc2ccnc3cc(Cl)ccc23)c(O)c1 | 56.7 | 88.0 | 0 | 0 | -
CC1(C)Cc2c(sc(NC(=O)c3ccc4ncsc4c3)c2C(N)=O)C(C)(C)N1 | 0 | 0 | 0 | 0 | 0
CN1C(=O)SC(Nc2cccc3ccccc23)C1=O (configuration not stated) | 0 | 0 | 0 | 0 | 0
CCOC(=O)c1c(N)sc(=S)c2c1CCC2 | 54 | 57 | 46 | 0 | 0
CCCSc1nc2sc3c(c2c(=O)[nH]1)CCN(Cc1ccccc1)C3 | 0 | 0 | 0 | 0 | 0
CC(C)Nc1nc(-c2cccnc2)nc(-c2ccccc2)c1C#N | - | - | 0 | - | -
O=C(CCc1ccccc1)Nc1ccc(N2CCOCC2)c(Cl)c1 | 0 | 0 | 0 | 0 | 0
CCC(CC)C(=O)Nc1cccc(S(=O)(=O)c2cccc(NC(=O)C(CC)CC)c2)c1 | 0 | 0 | 0 | 0 | 44.0
SMILES | Mcl1-Bid inh | Mcl1 Noxa PPI | MCL1-BIM inh | 14-3-3 Bad PPI | Mcl-1 Bim block
Cc1ccc(-n2c(C)n[nH]c2=S)cc1C | 97.3 | 0 | 0 | 0 | 0
COc1ccc(CCn2c3c(c(=O)[nH]c2=O)C(NC(=O)c2cccs2)(C(F)(F)F)C(=O)N3)cc1OC (configuration not stated) | 0 | 0 | 0 | 0 | 0
O=C(NCCc1ccc(Cl)cc1)C1CCCN(S(=O)(=O)N2CCCCCC2)C1 (configuration not stated) | - | - | 0 | - | -
Cn1c(SCC(=O)Nc2ccccc2F)nnc1-c1cccs1 | - | - | 0 | - | -
NC(=O)/C(=C/c1ccco1)NC(=O)c1ccc(Br)o1 | - | - | 40 | - | -
CCN1C(=O)C(C)S/C1=N\S(=O)(=O)c1ccc(F)cc1 (configuration not stated) | 0 | 75.0 | 0 | 0 | 0
COCCn1c(C)cc(C2=NNC(=Nc3ccc(Cl)cc3Cl)SC2)c1C | 0 | 0 | 0 | 72 | 0
CCCCOCC1CC(CC#CCN2CCCCC2)C(=O)O1 (configuration not stated) | 0 | 0 | - | 78 | 0
COc1cc(/C=N/NC(=O)c2cc(-c3ccccc3OC(C)C)nc3ccccc23)ccc1O | 0 | 0 | 0 | 0 | 0
COc1ccc(NCc2ccc([N+](=O)[O-])s2)c(OC)c1 | 0 | 53.0 | 0 | 0 | 0
CCN(c1ccccc1)S(=O)(=O)c1ccc(Cl)c(NC(=O)COC(=O)c2cc(O)c3ccccc3c2O)c1 | 0 | 54.6 | 0 | 0 | -
NS(=O)(=O)c1ccc(CCNC(=O)CSc2ccsc2[N+](=O)[O-])cc1 | 0 | 53.0 | 0 | 0 | 0
COc1cc(/C=C2\C(=O)NN(c3ccccc3)C2=O)cc([N+](=O)[O-])c1O | 0 | 50.6 | 0 | 0 | 0
Clc1cccc(Cl)c1C1Nc2cccc3cccc(c23)N1 | - | - | 0 | - | -
Cc1ccc(S(=O)(=O)CCC(=O)OCc2ccc(Cl)c(Cl)c2)cc1 | 55 | 0 | 0 | 0 | 0
CCOC(=O)CCc1c(C)c2ccc(OCC(=O)OC(C)C)cc2oc1=O | 0 | 0 | 0 | 0 | 0
Cc1ccc2c(c1)N/C(=C(\C=C(/Cl)[N+](=O)[O-])[N+](=O)[O-])N2 | 0 | 59 | 0 | 0 | 0
CC(=O)c1cccc(S(=O)(=O)N2CCn3cccc3C2C)c1 (configuration not stated) | - | - | 40.1 | - | -
COc1ccc(N2CCN(Cc3oc(CO)cc(=O)c3O)CC2)cc1 | 0 | 0 | 42 | 0 | 0
CCn1c(=NC(=O)c2ccc(N3C(=O)CCC3=O)cc2)sc2c(OC)ccc(OC)c21 | 0 | 0 | 0 | 0 | 0
COc1ccc(-c2cc(C(=O)OC(C)C(=O)Nc3c(C)n(C)n(-c4ccccc4)c3=O)c3ccccc3n2)cc1 (configuration not stated) | 0 | 0 | 0 | 0 | 0
CCCCCc1ccc(OCCOCCn2c[n+](C)c3ccccc32)c(CCCCC)c1 | 0 | 0 | - | 90.7 | 0
CCC(=O)NC(C)C(c1cccs1)N1CCN(c2ccccc2)CC1 (configuration not stated) | 0 | 0 | 0 | 0 | 0
CCN(CC)c1ccc(/C=N/Nc2nc3ccccc3[nH]2)c(O)c1 | 0 | 0 | 0 | 0 | 0
Cc1ccc(S(=O)(=O)N2CCOCC2)cc1NC(=O)CN1CCN(c2ccc(O)cc2)CC1 | 0 | 52 | 0 | 0 | 0
SMILES | Mcl1-Bid inh | Mcl1 Noxa PPI | MCL1-BIM inh | 14-3-3 Bad PPI | Mcl-1 Bim block
CC1=NN(c2ccccc2)C(=O)/C1=C/c1c(O)n(-c2ccc(F)c(Cl)c2)[nH]c1=O | 0 | 86 | 0 | 0 | 0
CN1C(=O)C(O)(CC(=O)/C=C/c2ccco2)c2cc(Br)ccc21 (configuration not stated) | 0 | 0 | 0 | 83.2 | 0
O=C(CSc1nnc(Cn2c(=O)sc3ccccc32)n1CCc1ccccc1)N1CCOCC1 | 0 | 0 | 0 | 0 | 0
Cc1csc(NC(=O)c2ccncc2)n1 | 0 | 64 | 0 | 0 | -
CC(=O)c1c(COC(=O)c2ccco2)nc2ccccc2[n+]1[O-] | - | - | 0 | - | -
O=[N+]([O-])c1cccc(N/N=C/c2cccc(O)c2O)c1 | 0 | 67 | 0 | 0 | 0
Oc1ccc(-c2nnc(Nc3cccc(O)c3)c3ccccc23)cc1 | 0 | 60 | 0 | 0 | -
CCOc1cc(C(=S)N2CCOCC2)ccc1OC(=O)c1cccc(C)c1 | - | - | 0 | - | -
C#CCOCCOCCOCCNc1nc(N2CCN(C(=O)[C@H]([C@@H](C)CC)n3cc([C@@H](N)CO)nn3)CC2)nc(N2CCN(C(=O)[C@H]([C@@H](C)CC)n3cc([C@@H](N)CC(C)C)nn3)CC2)n1 | 56 | 0 | 43 | 0 | 0
CN1C(=O)C(O)(CC(=O)/C=C/c2ccco2)c2ccccc21 (configuration not stated) | 0 | 0 | 0 | 0 | 0
